Results filed as inconclusive are left out. Activity calls are given as the source filed them. Calls follow the shape of the dose curve; as a rule, active = well fitted cell-killing curve with a large enough effect; inconclusive = small, poorly fitted or top-dose-only effect, or effect the other way; inactive = flat fitted curve, though single readings scatter.
How the values were obtained:
Experiment in all cases: Primary qHTS to identify gynecologic anti-cancer compounds using libraries of approved drugs and bioactive compounds (AID 1345084); also: nearly all actives have a fitted effect of over 55% in size
[1] = test system: C33A; details: Gynecologic cancer cell panel viability, ATPlite luminescence, 48 h; series mostly up to 57.5 µM
Summary of the method: (§1)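 Cytotoxicity screen measuring ATP content by luciferase luminescence. Each compound is applied at five concentrations for 48 h at 37 C with 5% CO2.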

[2] = test system: CAOV3; details: Gynecologic cancer cell panel viability, ATPlite luminescence, 48 h; series mostly up to 57.5 µM
Summary of the method: as §1

[3] = test system: CASKI; details: Gynecologic cancer cell panel viability, ATPlite luminescence, 48 h; series mostly up to 57.5 µM
Summary of the method: as §1

[4] = test system: Es-2; details: Gynecologic cancer cell panel viability, ATPlite luminescence, 48 h; series mostly up to 57.5 µM
Summary of the method: as §1

[5] = test system: HeLa; details: Gynecologic cancer cell panel viability, ATPlite luminescence, 48 h; series mostly up to 57.5 µM
Summary of the method: as §1

[6] = test system: Hek293T; details: Gynecologic cancer cell panel viability, ATPlite luminescence, 48 h, control line for the selectivity index; series mostly up to 57.5 µM
Summary of the method: as §1

[7] = test system: JEG-3; details: Gynecologic cancer cell panel viability, ATPlite luminescence, 48 h; series mostly up to 57.5 µM
Summary of the method: as §1

[8] = test system: OV90; details: Gynecologic cancer cell panel viability, ATPlite luminescence, 48 h; series mostly up to 57.5 µM
Summary of the method: as §1

[9] = test system: PA-1; details: Gynecologic cancer cell panel viability, ATPlite luminescence, 48 h; series mostly up to 57.5 µM
Summary of the method: as §1

[10] = test system: SKOV3; details: Gynecologic cancer cell panel viability, ATPlite luminescence, 48 h; series mostly up to 57.5 µM
Summary of the method: as §1

[11] = test system: Tov-21-G; details: Gynecologic cancer cell panel viability, ATPlite luminescence, 48 h; series mostly up to 57.5 µM
Summary of the method: as §1

[12] = test system: Tov112D; details: Gynecologic cancer cell panel viability, ATPlite luminescence, 48 h; series mostly up to 57.5 µM
Summary of the method: as §1
% is scaled to controls: 0 for no effect and ±100 for the full control effect.

Nc1nc2c(ncn2[C@@H]2O[C@H](CO)[C@@H](O)[C@H]2O)c(=O)[nH]1
inactive: Potency [1] | Potency [2] | Potency [3] | Potency [4] | Potency [5] | Potency [6] | Potency [7] | Potency [8] | Potency [9] | Potency [10] | Potency [11] | Potency [12]

COc1ccc2cc(C(C)C(=O)Oc3ccc(C(N)=S)cc3)ccc2c1 (stereo unspecified)
inactive: Potency [1] | Potency [2] | Potency [3] | Potency [4] | Potency [5] | Potency [6] | Potency [7] | Potency [8] | Potency [9] | Potency [10] | Potency [11] | Potency [12]

Cc1nc2sc(C(=O)NCc3ccncc3)c(N)c2c(C)c1Cl
inactive: Potency [1] | Potency [2] | Potency [3] | Potency [4] | Potency [5] | Potency [6] | Potency [7] | Potency [8] | Potency [9] | Potency [10] | Potency [11] | Potency [12]

COC(=O)C1=CO[C@@H](O[C@@H]2O[C@H](CO[C@@H]3O[C@H](COC(=O)/C=C/c4cc(OC)c(O)c(OC)c4)[C@@H](O)[C@H](O)[C@H]3O)[C@@H](O)[C@H](O)[C@H]2O)[C@@H]2C(CO)=CC[C@H]12
inactive: Potency [1] | Potency [2] | Potency [3] | Potency [4] | Potency [5] | Potency [6] | Potency [7] | Potency [8] | Potency [9] | Potency [10] | Potency [11] | Potency [12]

CC1=C2C(O)C(=O)OC(c3ccoc3)C2(C)CCC1O (stereo unspecified)
inactive: Potency [1] | Potency [2] | Potency [3] | Potency [4] | Potency [5] | Potency [6] | Potency [7] | Potency [8] | Potency [9] | Potency [10] | Potency [11] | Potency [12]

Nc1ncnc2c1ncn2CCNCCCCCO
inactive: Potency [1] | Potency [2] | Potency [3] | Potency [4] | Potency [5] | Potency [6] | Potency [7] | Potency [8] | Potency [9] | Potency [10] | Potency [11] | Potency [12]

CC1OC(OC2C(CO)OC(OCC3OC(OC(=O)C45CCC(C)(C)CC4C4=CCC6C7(C)CCC(OC8OC(CO)C(O)C(OC9OC(CO)C(O)C(O)C9O)C8O)C(C)(C)C7CCC6(C)C4(C)CC5)C(O)C(O)C3O)C(O)C2O)C(O)C(O)C1OC1OC(CO)C(O)C(O)C1O (stereo unspecified)
inactive: activity change, negative = cytotoxicity [1] -0.229% [at 6.55 µM] | activity change, negative = cytotoxicity [2] -14.1% [at 6.55 µM] | activity change, negative = cytotoxicity [3] 8.74% [at 6.55 µM] | activity change, negative = cytotoxicity [4] 5.26% [at 6.55 µM] | activity change, negative = cytotoxicity [5] 3.66% [at 6.55 µM] | activity change, negative = cytotoxicity [6] 13.1% [at 6.55 µM] | activity change, negative = cytotoxicity [7] 7.02% [at 6.55 µM] | activity change, negative = cytotoxicity [8] 6.18% [at 6.55 µM] | activity change, negative = cytotoxicity [9] 2.62% [at 6.55 µM] | activity change, negative = cytotoxicity [10] 13.6% [at 6.55 µM] | activity change, negative = cytotoxicity [11] 3.67% [at 6.55 µM] | activity change, negative = cytotoxicity [12] -6.51% [at 6.55 µM]

Nc1ncnc2c([C@@H]3N[C@H](CO)[C@@H](O)[C@H]3O)c[nH]c12
inactive: Potency [1] | Potency [2] | Potency [3] | Potency [4] | Potency [5] | Potency [6] | Potency [7] | Potency [8] | Potency [9] | Potency [10] | Potency [11] | Potency [12]

CC1CC[C@]2(C(=O)O)CC[C@]3(C(=O)O)C(=CCC4[C@@]5(C)CC[C@H](OC6OC(C)C(O)C(OC7OC(CO)C(O)C(O)C7O)C6O)C(C)(C)C5CC[C@]43C)C2C1C (stereo partly specified)
inactive: Potency [1] | Potency [2] | Potency [3] | Potency [4] | Potency [5] | Potency [6] | Potency [7] | Potency [8] | Potency [9] | Potency [10] | Potency [11] | Potency [12]

CNS(=O)(=O)CC1CCC(N(C)c2ncnc3[nH]ccc23)CC1 (stereo unspecified)
inactive: Potency [1] | Potency [2] | Potency [3] | Potency [4] | Potency [5] | Potency [6] | Potency [7] | Potency [8] | Potency [9] | Potency [10] | Potency [11] | Potency [12]

C=C1CC[C@@H]2[C@@](C)(CO[C@@H]3O[C@H](CO)C(O)[C@H](O)C3O)[C@H](O)CC[C@@]2(C)[C@@H]1CC/C(C)=C/CO (stereo partly specified)
inactive: activity change, negative = cytotoxicity [1] -18.4% [at 11.6 µM] | activity change, negative = cytotoxicity [2] 1.16% [at 11.6 µM] | activity change, negative = cytotoxicity [3] -5.44% [at 11.6 µM] | activity change, negative = cytotoxicity [4] 9.56% [at 11.6 µM] | activity change, negative = cytotoxicity [5] -3.99% [at 11.6 µM] | activity change, negative = cytotoxicity [6] 2% [at 11.6 µM] | activity change, negative = cytotoxicity [7] 2.39% [at 11.6 µM] | activity change, negative = cytotoxicity [8] 6% [at 11.6 µM] | activity change, negative = cytotoxicity [9] 7% [at 11.6 µM] | activity change, negative = cytotoxicity [10] -9.26% [at 11.6 µM] | activity change, negative = cytotoxicity [11] 4.35% [at 11.6 µM] | activity change, negative = cytotoxicity [12] 4.42% [at 11.6 µM]

C=CC[C@]12C[C@@H](OC)C(=O)C(OC)=C1O[C@@H](c1cc(OC)c3c(c1)OCO3)[C@@H]2C
inactive: Potency [1] | Potency [2] | Potency [3] | Potency [4] | Potency [5] | Potency [6] | Potency [7] | Potency [8] | Potency [9] | Potency [10] | Potency [11] | Potency [12]

CC1(C)CCC2(C(=O)OC3OC(CO)C(O)C(O)C3O)CCC3(C)C(=CCC4C5(C)CCC(OC6OC(C(=O)O)C(OC7OC(CO)C(O)C(O)C7O)C(OC7OC(CO)C(O)C(O)C7O)C6O)C(C)(C)C5CCC43C)C2C1 (stereo unspecified)
inactive: activity change, negative = cytotoxicity [1] -2.64% [at 11.6 µM] | activity change, negative = cytotoxicity [2] 3.96% [at 11.6 µM] | activity change, negative = cytotoxicity [3] 5.46% [at 11.6 µM] | activity change, negative = cytotoxicity [4] -0.153% [at 11.6 µM] | activity change, negative = cytotoxicity [5] 10.1% [at 11.6 µM] | activity change, negative = cytotoxicity [6] -1.3% [at 11.6 µM] | activity change, negative = cytotoxicity [7] -1.35% [at 11.6 µM] | activity change, negative = cytotoxicity [8] 3.02% [at 11.6 µM] | activity change, negative = cytotoxicity [9] 16.1% [at 11.6 µM] | activity change, negative = cytotoxicity [10] 13.2% [at 11.6 µM] | activity change, negative = cytotoxicity [11] 1.15% [at 11.6 µM] | activity change, negative = cytotoxicity [12] 6% [at 11.6 µM]

From PubChem BioAssay (NCATS)
